Inconclusive results are not listed. Activity calls are given as the source filed them. The call rests on the fitted dose curve; in most records, active means well fitted curve in the direction sought with a large enough effect; inconclusive means small, poorly fitted or top-dose-only effect, or another doubt; inactive means no such curve, though single readings can be large; an effect the other way counts as inactive or inconclusive.
Key:
HACAT = experiment: qHTS assay to identify novel small-molecules to repurpose for Merkel cell carcinoma treatment (AID 1296009); details: MCC and control cell lines, CellTiter-Glo viability, 72 h; at 44.8 µM (top of the series) unless noted; further: nearly all actives have a fitted effect of over 60% in size
Procedure, shortened: (§1)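 Cells were treated for 72 hr at 37 degree celsius with compounds in 8- or 11-point dose response. Viability was read by CellTiter-Glo luminescence, normalized to no-cell (cytotoxicity) and DMSO controls.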

NIH3T3 = experiment: as above; details: MCC and control cell lines, CellTiter-Glo viability, 72 h; at 44.8 µM (top of the series) unless noted
Procedure, shortened: as §1

C33A = experiment: Primary qHTS to identify gynecologic anti-cancer compounds using libraries of approved drugs and bioactive compounds (AID 1345084); details: Gynecologic cancer cell panel viability, ATPlite luminescence, 48 h; series mostly up to 57.5 µM; further: on the % scale 0 is the no-effect control and ±100 the full control effect; nearly all actives have a fitted effect of over 55% in size
Procedure, shortened: (§2)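 Cell viability after 48 h drug treatment, ATPlite luminescence readout; five doses.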

CAOV3 = experiment: as above; details: Gynecologic cancer cell panel viability, ATPlite luminescence, 48 h; series mostly up to 57.5 µM
Procedure, shortened: as §2

CASKI = experiment: as above; details: Gynecologic cancer cell panel viability, ATPlite luminescence, 48 h; series mostly up to 57.5 µM
Procedure, shortened: as §2

Es-2 = experiment: as above; details: Gynecologic cancer cell panel viability, ATPlite luminescence, 48 h; series mostly up to 57.5 µM
Procedure, shortened: as §2

HeLa = experiment: as above; details: Gynecologic cancer cell panel viability, ATPlite luminescence, 48 h; series mostly up to 57.5 µM
Procedure, shortened: as §2

Hek293T = experiment: as above; details: Gynecologic cancer cell panel viability, ATPlite luminescence, 48 h, control line for the selectivity index; series mostly up to 57.5 µM
Procedure, shortened: as §2

JEG-3 = experiment: as above; details: Gynecologic cancer cell panel viability, ATPlite luminescence, 48 h; series mostly up to 57.5 µM
Procedure, shortened: as §2

CC1=CC(=O)[C@]2(O[C@@H]3O[C@@H](C)[C@H](O)[C@@H](O)[C@H]3O)C=CO[C@@H](O[C@@H]3O[C@H](CO)[C@@H](O)[C@H](O)[C@H]3O)[C@H]12
inactive: outcome (HACAT) inactive [at 17.4 µM] | outcome (NIH3T3) inactive [at 17.4 µM] | Potency (C33A) | Potency (CAOV3) | outcome (CASKI) | Potency (Es-2) | Potency (HeLa) | Potency (Hek293T) | Potency (JEG-3)

Cc1onc(-c2ccccc2Cl)c1C(=O)N(C)c1ccc(Cl)cc1
inactive: outcome (HACAT) | outcome (NIH3T3) | Potency (C33A) | Potency (CAOV3) | outcome (CASKI) | Potency (Es-2) | Potency (HeLa) | Potency (Hek293T) | Potency (JEG-3)

COc1cnc(-n2cnc(C)n2)c2[nH]cc(C(=O)C(=O)N3CCN(C(=O)c4ccccc4)CC3)c12
inactive: outcome (HACAT) | outcome (NIH3T3) | Potency (C33A) | Potency (CAOV3) | outcome (CASKI) | Potency (Es-2) | Potency (HeLa) | Potency (Hek293T) | Potency (JEG-3)

COc1ccc(CC(=O)NCc2ccccc2-c2ccccc2C(=O)NCCc2cccnc2)cc1
inactive: outcome (HACAT) | outcome (NIH3T3) | Potency (C33A) | Potency (CAOV3) | outcome (CASKI) | Potency (Es-2) | Potency (HeLa) | Potency (Hek293T) | Potency (JEG-3)

COC(=O)C(CC1(O)c2ccccc2N2C(=O)C(CC(C)C)NC21)n1cnc2ccccc2c1=O (stereo unspecified)
inactive: outcome (HACAT) inactive [at 17.4 µM] | outcome (NIH3T3) inactive [at 17.4 µM] | Potency (C33A) | Potency (CAOV3) | outcome (CASKI) | Potency (Es-2) | Potency (HeLa) | Potency (Hek293T) | Potency (JEG-3)

CC1(C)O[C@H]2CC(=O)OC[C@@]23C1=C(O)C(=O)[C@]1(C)C3CC[C@@]2(C)[C@H](c3ccoc3)OC(=O)[C@H]3O[C@]321 (stereo partly specified)
inactive: outcome (HACAT) inactive [at 17.4 µM] | outcome (NIH3T3) inactive [at 17.4 µM] | Potency (C33A) | Potency (CAOV3) | outcome (CASKI) | Potency (Es-2) | Potency (HeLa) | Potency (Hek293T) | Potency (JEG-3)

COC(=O)C1=CO[C@@H](O[C@@H]2O[C@H](CO)[C@@H](O)[C@H](O)[C@H]2O)/C(=C\CO)[C@@H]1CC(=O)OCCc1ccc(O)cc1
inactive: outcome (HACAT) inactive [at 17.4 µM] | outcome (NIH3T3) inactive [at 17.4 µM] | Potency (C33A) | Potency (CAOV3) | outcome (CASKI) | Potency (Es-2) | Potency (HeLa) | Potency (Hek293T) | Potency (JEG-3)

CC(=O)OC[C@]12[C@@H](OC(=O)c3ccoc3)C[C@@H]3[C@@H](OC(C)=O)[C@]1(OC3(C)C)[C@@](C)(O)C[C@H](OC(=O)c1ccoc1)[C@@H]2OC(=O)c1ccoc1
inactive: outcome (HACAT) inactive [at 17.4 µM] | outcome (NIH3T3) inactive [at 17.4 µM] | Potency (C33A) | Potency (CAOV3) | outcome (CASKI) | Potency (Es-2) | Potency (HeLa) | Potency (Hek293T) | Potency (JEG-3)

COc1cc2c(cc1O)CC(O)(CO)C(CO)C2c1ccc(OC2OC(CO)C(O)C(O)C2O)c(OC)c1 (stereo unspecified)
inactive: outcome (HACAT) inactive [at 17.4 µM] | outcome (NIH3T3) inactive [at 17.4 µM] | Potency (C33A) | Potency (CAOV3) | outcome (CASKI) | Potency (Es-2) | Potency (HeLa) | Potency (Hek293T) | Potency (JEG-3)

C/C=C1\[C@H](O[C@@H]2O[C@H](CO)[C@@H](O)[C@H](O)[C@H]2O)OC=C(C(=O)O)[C@H]1CC(=O)OCCc1ccc(O)cc1
inactive: outcome (HACAT) inactive [at 17.4 µM] | outcome (NIH3T3) inactive [at 17.4 µM] | Potency (C33A) | Potency (CAOV3) | outcome (CASKI) | Potency (Es-2) | Potency (HeLa) | Potency (Hek293T) | Potency (JEG-3)

C[C@@H]1CC[C@]2(C(=O)O)CC[C@]3(C)C(=CCC4[C@@]5(C)C[C@@H](O)[C@H](O)[C@@](C)(CO)C5CC[C@]43C)C2[C@H]1C (stereo partly specified)
inactive: outcome (HACAT) inactive [at 17.4 µM] | outcome (NIH3T3) inactive [at 17.4 µM] | Potency (C33A) | Potency (CAOV3) | outcome (CASKI) | Potency (Es-2) | Potency (HeLa) | Potency (Hek293T) | Potency (JEG-3)

Cc1c(-c2ccc3c(c2)OCO3)oc2ccc(C(O)C(C)O)cc12 (stereo unspecified)
inactive: outcome (HACAT) | outcome (NIH3T3) | Potency (C33A) | Potency (CAOV3) | outcome (CASKI) | Potency (Es-2) | Potency (HeLa) | Potency (Hek293T) | Potency (JEG-3)

CC1(C)CC[C@]2(C(=O)O[C@@H]3O[C@H](CO)[C@@H](O)[C@H](O)[C@H]3O)CC[C@]3(C)C(=CCC4[C@@]5(C)C[C@@H](O)[C@H](O)[C@@](C)(CO)C5[C@H](O)C[C@]43C)C2C1 (stereo partly specified)
inactive: outcome (HACAT) inactive [at 17.4 µM] | outcome (NIH3T3) inactive [at 17.4 µM] | Potency (C33A) | Potency (CAOV3) | outcome (CASKI) | Potency (Es-2) | Potency (HeLa) | Potency (Hek293T) | Potency (JEG-3)

CC1(C)CCC2(C(=O)O)C(O)CC3(C)C(=CCC4C5(C)CCC(OC6OC(CO)C(O)C(O)C6OC6OC(CO)C(O)C(O)C6OC6OCC(O)(CO)C6O)C(C)(C)C5CCC43C)C2C1 (stereo unspecified)
inactive: outcome (HACAT) inactive [at 9.27 µM] | outcome (NIH3T3) inactive [at 9.27 µM] | activity change, negative = cytotoxicity (C33A) -3% [at 11.6 µM] | activity change, negative = cytotoxicity (CAOV3) 12.3% [at 11.6 µM] | activity change, negative = cytotoxicity (CASKI) -10.6% [at 11.6 µM] | activity change, negative = cytotoxicity (Es-2) -1.15% [at 11.6 µM] | activity change, negative = cytotoxicity (Hek293T) 13.1% [at 11.6 µM] | activity change, negative = cytotoxicity (JEG-3) -1.43% [at 11.6 µM]

C/C(=C\CCC(C)CCO)C(=O)OC[C@H]1O[C@@H](O[C@@H]2OC=C(C(=O)O)[C@H]3CC[C@](C)(O)[C@@H]23)C(O)[C@@H](O)C1O (stereo partly specified)
inactive: outcome (HACAT) inactive [at 17.4 µM] | outcome (NIH3T3) inactive [at 17.4 µM] | Potency (C33A) | Potency (CAOV3) | outcome (CASKI) | Potency (Es-2) | Potency (HeLa) | Potency (Hek293T) | Potency (JEG-3)

O=C(O)/C=C/c1ccc(O[C@@H]2O[C@H](CO)[C@@H](O)[C@H](O)[C@H]2O)cc1
inactive: outcome (HACAT) | outcome (NIH3T3) | Potency (C33A) | outcome (CASKI) | Potency (Es-2) | Potency (HeLa) | Potency (Hek293T) | Potency (JEG-3)

O=C(Nc1ccccc1)Nc1ccc(-c2ccc(C(=O)C3CCCC3C(=O)O)cc2)cc1 (stereo unspecified)
inactive: outcome (HACAT) | outcome (NIH3T3) | Potency (C33A) | outcome (CASKI) | Potency (Es-2) | Potency (HeLa) | Potency (Hek293T) | Potency (JEG-3)

C=C1C(=O)O[C@@H]2C[C@]3(C)[C@@H](CCC(C)=O)[C@@H]3C[C@H]12
inactive: outcome (HACAT) | outcome (NIH3T3) | Potency (C33A) | Potency (CAOV3) | outcome (CASKI) | Potency (Es-2) | Potency (HeLa) | Potency (Hek293T) | Potency (JEG-3)

C/C(=C\CCC1(C)C2CC3C(C2)C31C)C(=O)O (stereo unspecified)
inactive: outcome (HACAT) | outcome (NIH3T3) | Potency (C33A) | Potency (CAOV3) | outcome (CASKI) | Potency (Es-2) | Potency (HeLa) | Potency (Hek293T) | Potency (JEG-3)

CCOC(=O)CSc1nc2c(sc3ccccc32)c(=O)n1CCCN1CCCC1
inactive: outcome (HACAT) | outcome (NIH3T3) | Potency (C33A) | Potency (CAOV3) | outcome (CASKI) | Potency (Es-2) | Potency (Hek293T) | Potency (JEG-3)

Reference: PubChem BioAssay (NCATS)
